Measured values taken from PubChem BioAssay AID504500 (NMMLSC, 2011).
Potency and affinity values are given separately. Active and inactive are the calls of the source.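 The calls were made as follows: active = compounds whose curve fit is tight, with span above 25% and half-effect concentration below 10 µM; inactive = the rest.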

The compounds below were run against Beta-adrenergic receptor kinase 1 (Homo sapiens) (UniProt P25098) (assay: aptamer displacement from bead-bound GRK2 – biochemical, cherry pick 1, bead flow cytometry, dose response (AID 504500)). Settings: bead-bound biotinylated GRK2, FAM-aptamer displacement; series mostly up to 33 µM; inhibition of aptamer binding: at the top concentration.
Sequence of Beta-adrenergic receptor kinase 1 (Homo sapiens) (P25098 whole entry, looked up): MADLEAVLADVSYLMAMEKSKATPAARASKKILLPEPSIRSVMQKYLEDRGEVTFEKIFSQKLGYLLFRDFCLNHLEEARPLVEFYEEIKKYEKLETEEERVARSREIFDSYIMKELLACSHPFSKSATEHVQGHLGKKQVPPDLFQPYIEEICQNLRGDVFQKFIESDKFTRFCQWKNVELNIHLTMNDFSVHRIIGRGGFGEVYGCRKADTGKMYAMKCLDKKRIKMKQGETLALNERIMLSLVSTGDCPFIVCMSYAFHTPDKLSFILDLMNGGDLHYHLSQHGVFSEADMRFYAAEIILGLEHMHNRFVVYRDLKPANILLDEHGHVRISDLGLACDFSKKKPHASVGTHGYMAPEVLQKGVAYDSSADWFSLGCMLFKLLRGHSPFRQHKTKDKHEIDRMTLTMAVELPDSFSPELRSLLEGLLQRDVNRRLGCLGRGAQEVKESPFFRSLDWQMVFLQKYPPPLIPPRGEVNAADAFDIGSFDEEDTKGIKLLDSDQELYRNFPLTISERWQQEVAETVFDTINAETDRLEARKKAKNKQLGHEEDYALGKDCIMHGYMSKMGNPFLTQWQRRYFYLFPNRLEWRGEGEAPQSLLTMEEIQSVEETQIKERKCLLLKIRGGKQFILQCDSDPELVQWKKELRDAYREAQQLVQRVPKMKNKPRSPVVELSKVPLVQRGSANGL

Inhibition of aptamer binding, inactive:
O=C(O)C1Nc2c(O)cc(Cl)c([N+](=O)[O-])c2C2C=CCC12 (stereo unspecified) -0.66%
O=C(CCS(=O)(=O)c1ccc(Br)cc1)NCc1cccs1 78.5%
O=C(CCS(=O)(=O)c1ccc(Br)cc1)NC1CCCC1 49.7%
O=C(CN1CCc2ccccc21)NC(=O)NCc1ccccc1 53.7%
CC(=O)Nc1ccc(N(C)C)cc1[N+](=O)[O-] 7.48%
CC(=O)N1CCN(Cc2nc3cc(Cl)ccc3c(=O)[nH]2)CC1 59.3%
CCN1/C(=C/C(C)=C/c2sc3ccccc3[n+]2CC)Sc2ccccc21 17.1%
COc1ccc(N2CCN(C(CNS(=O)(=O)c3ccc(C)cc3)c3ccccc3)CC2)cc1 (stereo unspecified) 3.97%
COc1ccc(CCNC(=O)CCS(=O)(=O)c2ccc(Br)cc2)cc1OC 17%
Cc1cc2ccccc2n1CCNC(=O)C(C)Oc1ccccc1 (stereo unspecified) 63.4%
CCOc1ccc(CCNC(=O)CCS(=O)(=O)c2ccc(Br)cc2)cc1OCC 2.77%
O=C(CC1SC(N2CCCCC2)=NC1=O)Nc1cccc(C(=O)NCc2ccc(F)cc2)c1 (stereo unspecified) 99.4%
CN(C)c1cccc(C(=O)OCc2cc(=O)oc3cc(O)ccc23)c1 -6.6%
Cc1ccc(S(=O)(=O)Cc2ccc(C(=O)O)o2)cc1 -1.3%
Cc1cc2ccccc2n1CCNC(=O)c1ccc(S(=O)(=O)N2CCCCC2)cc1 44.1%
O=C(CCS(=O)(=O)c1ccc(Br)s1)N1CCc2ccccc21 -2.03%
CC(C)C(C(=O)O)N1C(=O)/C(=C/C=C/c2ccco2)SC1=S (stereo unspecified) 27.4%
CC(=O)N1CCCc2cc(S(=O)(=O)CCC(=O)N3CCN(c4cccc(C)c4)C(C)C3)ccc21 (stereo unspecified) -2.62%
Cc1cccc(CCNC(=O)CCS(=O)(=O)c2ccc(Br)cc2)c1 43.7%
CCN1/C(=C/C=C/c2sc3ccccc3[n+]2CC)Sc2ccccc21 -5.22%
CCC(/C=C1\Sc2ccc(OC)cc2N1CC)=C\c1sc2ccc(OC)cc2[n+]1CCCS(=O)(=O)[O-] -7.34%
C#CCSc1nc2sc3c(c2c(=O)n1C)CCC3 85.1%
COC(=O)c1ccc(NC(=O)CCS(=O)(=O)c2ccc(Br)cc2)cc1 76.5%
COCCNC(=O)C/C(C)=N/NC(=O)C(=O)NC1CCCCC1 2.44%
CCOC(=O)c1sc(NCc2ccco2)c(-c2nc3ccccc3s2)c1N 8.14%
CNC(=O)c1[nH]cnc1C(=O)Nc1ccc(F)cc1 1.5%
COc1ccc2nc(SCC(=O)Nc3ccc4c(c3)OCCO4)[nH]c2c1 -0.24%
Cc1cc2ccccc2n1CCNC(=O)c1ccccc1 -0.61%
COc1ccc(OC)c(N2C(=O)[C@@H]3C(c4ccccc4Cl)=NO[C@@H]3C2=O)c1 76.3%
O=C(CCS(=O)(=O)c1ccc(Br)s1)Nc1ccccc1Br 31.5%
COc1cc(/C=C2\CCc3c2nc2ccccc2c3C(=O)O)cc(OC)c1OC -1.83%
